# CendR NRP1 mod: NRP-1/CendR interaction modulation; 360,000 compounds, 0.85% hits; FAM-RPARPAR peptide binding to NRP-1, fluorescence polarization; inhibition, % at 25 µM; O14786;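 active means inhibition or corrected inhibition above about 18%, plus a signal ratio from 0.5 to 1.5, limit read from the data, passing the limit was not always enough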
# PABP1 MLLE inh: blocks PAM2 peptide binding to the PABP1 MLLE domain; P11940; GST-MLLE / FITC-PAM2 fluorescence polarization; inhibition, % at 20 µM; 360,000 compounds, 0.36% hits; in the data active means inhibition above about 35%, passing the limit was not always enough;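 further: plate controls were DMSO wells with GST-MLLE for no effect and wells lacking GST-MLLE protein for full effect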
# Target sequence (P11940 whole entry, looked up, the tested form may be a part): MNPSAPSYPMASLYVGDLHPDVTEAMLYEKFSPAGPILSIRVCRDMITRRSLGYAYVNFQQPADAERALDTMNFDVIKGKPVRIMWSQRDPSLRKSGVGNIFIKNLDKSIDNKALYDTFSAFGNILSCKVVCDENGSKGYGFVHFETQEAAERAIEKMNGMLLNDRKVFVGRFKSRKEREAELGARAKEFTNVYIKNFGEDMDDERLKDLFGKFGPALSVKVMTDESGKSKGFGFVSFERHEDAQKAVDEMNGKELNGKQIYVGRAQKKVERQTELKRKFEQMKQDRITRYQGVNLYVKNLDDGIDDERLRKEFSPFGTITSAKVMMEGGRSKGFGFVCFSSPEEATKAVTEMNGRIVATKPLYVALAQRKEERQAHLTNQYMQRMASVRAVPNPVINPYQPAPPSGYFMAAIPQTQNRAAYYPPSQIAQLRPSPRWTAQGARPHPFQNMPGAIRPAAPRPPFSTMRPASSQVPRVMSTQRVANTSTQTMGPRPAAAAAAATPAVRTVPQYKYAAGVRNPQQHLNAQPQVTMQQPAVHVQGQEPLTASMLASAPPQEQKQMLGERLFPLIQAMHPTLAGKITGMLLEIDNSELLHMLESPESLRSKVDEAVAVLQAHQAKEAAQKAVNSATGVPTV
# PABP FP inh: blocks human PABP binding to poly(A) RNA; inhibition, % at 35 µM; P11940; fluorescence polarization; 290,000 compounds, 1% hits; AID 2014;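 further: calls also rest on retests at 20 µM and on dose response follow-up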
# eIF4H inh: inhibitors of RNA binding by human eIF4H; inhibition, % at 35 µM; 290,000 compounds, 0.94% hits; eIF4H fluorescence polarization binding assay;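 further: calls also rest on retests at 20 µM and on dose response follow-up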
# The depositor's hits bear a star; u = inconclusive; x = no result shown; + = active, no number. This is a sample that favours compounds with a hit; in the whole collection about 2.1% have one here. Unless noted, how the calls were made is not given here.
SMILES,CendR NRP1 mod,PABP1 MLLE inh,PABP FP inh,eIF4H inh
CCn1c(SCc2nc3sc(C(=O)O)c(C)c3c(=O)[nH]2)nc2ccccc21,-71,-30,80*,83*
CC1=C(C(=O)N2CCOCC2)CC(CC(=O)NC2CCCCC2)C(=O)N1Cc1ccc(C(C)(C)C)cc1 (stereo unspecified),-14,4,x,x
O=C(c1cccc(S(=O)(=O)N2CCCC2)c1)N1CCCc2ccccc21,-2,13,15,-4
N#C/C(=N\Nc1ccc(S(=O)(=O)N2CCCCCC2)cc1)C(N)=S,-3,42*,4,0
Cc1ccc(-n2nc(-c3ccco3)cc2C(=O)O)cc1,-75,14,60*,94*
Cc1ccc(OCC(=O)Nc2nnc(S(=O)(=O)N3CCC(C)CC3)s2)cc1,-21,-28,6,63*
CCOc1ccccc1C(=O)N1CCN=C1SCc1cccnc1,7,40*,-6,-5
COCCN(CCOC)Cc1c(O)ccc2c1O/C(=C\c1ccc(C)o1)C2=O,-82,-1,36,51*
CCN(CC)S(=O)(=O)c1cc(NC(=O)C(C)N2CCc3ccccc32)ccc1C (stereo unspecified),-15,-11,72,+
O=c1[nH]c(/C=C\c2ccc(O)c(Cl)c2)nc(O)c1[N+](=O)[O-],-11,0,26,-4
O=c1c2cn[nH]c2nc(SCc2ccccc2F)n1-c1ccc(Br)cc1,26*,-30,7,8
CC(=O)NS(=O)(=O)c1ccc(NC(=S)Nc2ccccc2)cc1,7,13,-9,5
Cc1cc(Cl)ccc1NC(=O)CN1C(=O)C(=O)N(C2CCCC2)C1=O,-1,0,x,x
Cc1[nH]c(=O)c(C#N)c(C)c1Cl,26*,-5,-2,-2
C#Cc1ccc([C@@H]2C=C(C(=O)NC3CC3)O[C@H](OCC)[C@H]2CCCO)cc1,18,-4,1,-2
CC(=O)Nc1ccc(C(=O)NCC(c2ccco2)N(C)C)cc1 (stereo unspecified),10,-9,-2,-3
COC(=O)C1Cc2ccccc2CN1S(=O)(=O)c1ccc(F)cc1 (stereo unspecified),-6,-2,-1,-4
Cn1c(O)c(C2=c3ccccc3=NC2=O)sc1=Nc1ccc(Cl)cc1,-21,-12,-1,3
c1coc(-c2nn3c(-c4ccco4)nnc3s2)c1,-5,11,91*,95*
Fc1ccc(-c2nc3c(Cl)cc(C(F)(F)F)cn3c2Cl)cc1,20,43*,2,u
CS(=O)CC(O)(c1ccc(F)cc1)C1CC1 (stereo unspecified),-16,-5,x,x
C=CCn1c(=O)/c(=C/c2ccc(C)o2)s/c1=C(/C#N)C(=O)c1ccccc1,-91,-111,128*,u
CC(C)=CC(O)C/C(C)=C/COc1ccc2ccc(=O)oc2c1 (stereo unspecified),26*,-14,9,-7
Cc1ccc(CN2CC(C(=O)NNC(=O)c3ccc(F)cc3)CC2=O)cc1 (stereo unspecified),4,-9,x,x
O=C(Cc1ccccc1)Nc1nnc(-c2ccco2)s1,-63,-6,30*,64
SMILES,CendR NRP1 mod,PABP1 MLLE inh,PABP FP inh,eIF4H inh
CCN1C(=O)/C(=C2/Sc3ccccc3N2CC)SC1=S,48*,9,11,45
COCCNc1nc(Nc2ccccc2Cl)c2sccc2n1,-2,-2,x,x
O=C(CCc1ccccc1)N1CCCC(Nc2ccc(F)cc2)C1 (stereo unspecified),2,11,-5,2
Cc1cccc(C)c1NC(=O)C1c2ccccc2OCC(=O)N1CCCN1CCOCC1 (stereo unspecified),0,x,x,x
CC(OC(=O)CCNS(=O)(=O)c1cccs1)C(=O)Nc1ccc(S(N)(=O)=O)cc1 (stereo unspecified),-1,13,x,x
COc1ccccc1-c1nn2c(-c3ccccc3Cl)nnc2s1,x,x,-4,-3
O=C(Nc1ccc(F)cc1)c1nc[nH]c1C(=O)Nc1ccccc1[N+](=O)[O-],10,8,0,-4
Cc1ccc2[nH]c(C(=O)NCCN3CCCC3)cc2c1,-2,1,-12,2
CC(C)Oc1ccccc1C1(c2ccccc2)NC(=O)NC1=O (stereo unspecified),9,-15,-10,5
CC(=O)N(C)c1ccc(NC(=S)Nc2ccccc2)cc1,6,14,-6,18
O=C(c1nc2ccccn2c1CN1CCCC(O)C1)N1CCN(C2CCCCC2)CC1 (stereo unspecified),-3,42*,28,22
Cc1ccc(C(=O)N2CCC(C)CC2)cc1NC1=NC2CS(=O)(=O)CC2S1 (stereo unspecified),-1,3,-16,-6
CCOC(=O)c1cn2ccc(C)cc2n1,4,18,-2,-2
COC(=O)C1=C(NC(=O)c2ccc(Br)cc2)CCS1,12,22,42,5
C/C=C/c1ccc(OCCCCNCc2ccco2)c(OC)c1,-4,1,84*,8.0*
O=C(COC(=O)c1c(F)cccc1F)Nc1ccc2[nH]c(=O)[nH]c2c1,-2,-14,11,57*
O=[N+]([O-])c1ccc(C2Nc3cccc4cccc(c34)N2)cc1,1,6,87*,97*
Cc1cc(C)n2nc(SCC(=O)Nc3ccc(F)c(F)c3F)nc2n1,-2,9,x,x
Cc1ccc(S(=O)(=O)N2CCC(=O)N(CCOC(=O)Nc3cc(C)cc(C)c3)CC2)cc1,14,4,3,-14
COc1ccc(CCNC(=O)c2ccc(Cl)c(S(=O)(=O)N(C)c3ccccc3)c2)cc1,23*,1,-4,-4
CCOC(=O)N1CCN(C(=O)COC(=O)c2ccc(N(C)C)cc2)CC1,-3,4,x,x
CCN(CC(=O)Nc1ccc(OC)cc1)C(=O)CSCc1c(C)noc1C,1,158*,x,x

# Source: PubChem BioAssay
